Coupling enz – counter-screen for Giardia aldolase inhibitors: coupling enzyme system; coupling enzyme system counterscreen, AmpLite Red fluorescence; activity change, negative = inhibition, % at 58.2 µM, hits read low; 290,000 tested, 0.67% active; AID 2472; in the data active means activity change below about -30%
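Compounds tested against the coupling enzymes alone at 57.5 uM final; readout was AmpLite Red fluorescence (525/598 nm) after 20 min at RT.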
TSHR antagonist – human thyrotropin receptor antagonism; activity change, negative = inhibition, % at 11.5 µM; TSHR-expressing cells, TSH-stimulated cAMP HTRF, 2 h; active compounds read low; 330,000 tested, 0.2% active; P16473;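 active means activity change below a set negative limit, meaning inhibition stronger than a set level, cut at about -70% in these data; inconclusive means activity change between two set negative limits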
Target sequence (P16473 whole entry, looked up): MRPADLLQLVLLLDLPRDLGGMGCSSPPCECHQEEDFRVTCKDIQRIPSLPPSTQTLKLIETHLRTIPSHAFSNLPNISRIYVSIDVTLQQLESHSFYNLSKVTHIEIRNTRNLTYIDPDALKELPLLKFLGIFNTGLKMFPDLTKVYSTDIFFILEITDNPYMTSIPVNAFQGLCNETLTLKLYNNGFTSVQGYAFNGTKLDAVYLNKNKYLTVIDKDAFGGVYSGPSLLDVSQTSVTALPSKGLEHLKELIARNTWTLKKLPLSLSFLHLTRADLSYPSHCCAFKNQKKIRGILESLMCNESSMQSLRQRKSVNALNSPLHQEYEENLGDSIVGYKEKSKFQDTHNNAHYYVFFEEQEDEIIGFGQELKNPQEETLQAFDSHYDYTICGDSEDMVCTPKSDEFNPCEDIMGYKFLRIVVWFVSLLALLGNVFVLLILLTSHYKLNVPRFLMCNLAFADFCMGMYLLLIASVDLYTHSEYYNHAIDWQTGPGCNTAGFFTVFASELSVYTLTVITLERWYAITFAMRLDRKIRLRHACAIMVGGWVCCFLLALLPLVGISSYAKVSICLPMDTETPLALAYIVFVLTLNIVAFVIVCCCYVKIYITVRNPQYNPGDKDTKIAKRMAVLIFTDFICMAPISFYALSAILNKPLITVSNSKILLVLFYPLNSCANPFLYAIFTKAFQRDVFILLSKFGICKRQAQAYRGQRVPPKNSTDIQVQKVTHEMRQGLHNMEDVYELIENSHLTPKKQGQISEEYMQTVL
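Inhibition of cAMP made by TSHR-expressing cells under TSH stimulation (4nM final, EC80; 2 h, 37 deg C) is quantified with a one-step lysis HTRF kit, anti-cAMP cryptate versus cAMP-d2.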
ELG1 repair inh – ELG1-dependent DNA repair inhibition | HEK293T ELG1-luciferase reporter, luminescence, 16 h; DNA damage induced by 5-fluorouridine | Potency, µM (highest dose often 46.1 µM), actives largely listed as inhibitors | 330,000 tested, 2.3% active; further: nearly all actives have a fitted effect of over 55% in size
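Reporter activity after DNA damage by 5-fluorouridine is monitored. Compound-treated cells incubate 16 hr at 37 °C, then ONE-Glo is added for 30 min before luminescence reading.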
VP16 counter – Gal4-VP16 reporter inhibition counter-screen; Drosophila S2 Gal4-VP16 UAS-luciferase, luminescence, 20 h; Potency, µM (doses to about 53.6 µM), usual class: inhibitors; 310,000 tested, 3.5% active;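 further: Gal4-VP16 expression switched on by copper sulfate through the metallothionein promoter; nearly all actives have a fitted effect of over 50% in size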
RORgamma inh – ROR gamma (mouse) transcription inhibition; P51450; Drosophila S2 Gal4-RORgamma UAS-luciferase reporter, 20 h; Potency, µM (series often up to 53.6 µM), hits mostly inhibitors; 310,000 tested, 5.4% active; AID 2551; further: nearly all actives have a fitted effect of over 60% in size
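Using a luciferase readout, inhibitors were identified by reduced reporter activity in Drosophila cells coexpressing a copper-inducible Gal4–ROR gamma fusion and UAS-driven Photinus luciferase, incubated 20 hr after 700 uM copper sulfate.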
Large screens that a line does not name were inactive. Rows were chosen to be rich in hits. Some 8% of all compounds tested hit in one or more screens of this group. Unless noted, the call rests on the fitted dose curve; in most records, active means well fitted curve in the direction sought with a large enough effect; inconclusive means small, poorly fitted or top-dose-only effect, or another doubt; inactive means no such curve, though single readings can be large; an effect the other way counts as inactive or inconclusive.

Cc1cc(C)c(OCC(=O)Nc2nnc(-c3ccco3)o2)c(C)c1	VP16 counter inconclusive, RORgamma inh 12.6µM
COc1cccc(C(=O)C(C#N)=C(SC)SC)c1	VP16 counter inconclusive
Cc1ccc(CNC(=O)CCS(=O)(=O)c2ccc(Br)cc2)cc1	none
Cc1c(/C=N/NC(=O)c2ccccc2O)c2ccccn2c1C(=O)c1ccc(F)cc1	TSHR antagonist inconclusive, ELG1 repair inh 23.1µM
COC(=O)[C@@]12CCCCN1[C@H](c1ccc(-c3ccc4c(c3)OCO4)c(OC)c1)[C@@H]1C(=O)N(C)C(=O)[C@@H]12	none (no result: Coupling enz, VP16 counter, RORgamma inh)
COC(=O)c1c(NC(=O)CCl)sc(C(=O)N2CCOCC2)c1C	ELG1 repair inh inconclusive, VP16 counter 1.78µM, RORgamma inh 10µM
CC(=O)N1CC=CC1(CC(C)C)C(=O)O (stereo unspecified)	none (no result: TSHR antagonist, ELG1 repair inh)
COC(=O)c1ccc(NC(=S)NC(=O)c2c(-c3ccccc3)noc2C)cc1	ELG1 repair inh inconclusive, VP16 counter inconclusive, RORgamma inh 7.08µM
CCn1c(NC(=O)c2cccc(Cn3cc(Cl)cn3)c2)nc2ccccc21	ELG1 repair inh inconclusive, VP16 counter 2µM, RORgamma inh 2.82µM
COCC(C)n1c(C)cc(C(=O)COC(=O)c2c(NC(C)=O)sc(C)c2C)c1C (stereo unspecified)	RORgamma inh 4.47µM
O=C(CN1CC[n+]2c(-c3cccs3)csc21)c1ccc(Br)cc1	ELG1 repair inh inconclusive, RORgamma inh inconclusive
CCOc1ccc(C2C3=C(CCCC3=O)Nc3nc(C(F)(F)F)nn32)cc1OC (stereo unspecified)	none
COc1cc(OC)cc(C(=O)Nc2nnc(NC(=S)Nc3ccccc3)s2)c1	VP16 counter inconclusive, RORgamma inh 0.63µM
Cc1cc(C)n(-c2nc(Nc3ccccc3C(F)(F)F)nc(-n3nc(C)cc3C)n2)n1	ELG1 repair inh 13µM, VP16 counter 7.08µM, RORgamma inh 7.08µM
C=Cc1ccc(N=Cc2c(O)ccc3ccccc23)cc1	Coupling enz -30.3
O=C(Nc1cnn(Cc2ccc(F)cc2)c1)c1noc2c1CCCC2	ELG1 repair inh 0.41µM, RORgamma inh inconclusive
CCCc1cc(=O)oc2cc(C)cc(OC(C)C(=O)NCc3ccccn3)c12 (stereo unspecified)	none (no result: Coupling enz)
Cc1ccc(-c2cc(-c3ccccc3)[nH]c(=S)c2C#N)cc1	VP16 counter inconclusive, RORgamma inh inconclusive
COc1cc(NS(=O)(=O)c2cccc([N+](=O)[O-])c2)c2ncccc2c1	VP16 counter 2µM, RORgamma inh 1.1µM (no result: TSHR antagonist, ELG1 repair inh)
Cc1oc2ccc(O)c(CN3CCOCC3)c2c1C(=O)c1ccc(Cl)cc1	Coupling enz -40
N#Cc1cc([N+](=O)[O-])ccc1NC(=O)CSc1n[nH]c(=O)[nH]c1=O	none (no result: Coupling enz, VP16 counter, RORgamma inh)
COc1cc(CC(=O)OCC(=O)Nc2sccc2C(N)=O)cc(OC)c1OC	ELG1 repair inh 7.3µM, VP16 counter inconclusive
O=C(Nc1nnc(-c2ccco2)o1)c1cccc(Cl)c1	ELG1 repair inh inconclusive, VP16 counter 2.82µM, RORgamma inh 3.55µM
Cc1nn(C)c(Nc2ccc(Br)cc2)c1Br	ELG1 repair inh inconclusive, VP16 counter 11µM, RORgamma inh inconclusive
C=C1C[C@@]23CC[C@H]4[C@@](C)(CCC[C@@]4(C)C(=O)OC4OC(CO)C(O)C(O)C4O)[C@@H]2CC[C@]1(OC1OC(CO)C(O)C(O)C1OC1OC(CO)C(O)C(O)C1O)C3 (stereo partly specified)	none (no result: Coupling enz, ELG1 repair inh, VP16 counter, RORgamma inh)
CC(=O)Nc1ccc(Nc2nc(C(F)(F)F)nc3c2nnn3Cc2ccccc2Cl)cc1	ELG1 repair inh inconclusive (no result: VP16 counter, RORgamma inh)
COc1ccc(-n2ccnc2CN2CCCC(CO)(Cc3cccc(OC)c3)C2)cc1 (stereo unspecified)	RORgamma inh 11µM
O=C(NNC(=O)c1cccnc1SCc1cccc([N+](=O)[O-])c1)c1ccccn1	ELG1 repair inh inconclusive, VP16 counter 5µM, RORgamma inh 3.5µM
O=c1c(C=NCCN2CCNCC2)c(-c2ccccc2)[nH]n1-c1ccc([N+](=O)[O-])cc1	ELG1 repair inh inconclusive
Cc1cc(C)nc(N/N=C/c2ccccc2OCc2cccc(Br)c2)n1	ELG1 repair inh 21µM, VP16 counter 35µM, RORgamma inh 50µM
CC(=O)c1ccc(-n2c(-c3cc(-c4ccco4)[nH]n3)n[nH]c2=S)cc1	none
COCC(=O)N1CCC(Oc2ccc(C(=O)NC(C)c3nccs3)cc2)CC1 (stereo unspecified)	none (no result: Coupling enz)
Cc1cccc(NC(=S)NCc2ccc3c(c2)cc(C)n3C)c1C	ELG1 repair inh 25.9µM
O=C(N/N=C/c1cccn1-c1ccc([N+](=O)[O-])cc1)c1cccnc1	VP16 counter 10µM, RORgamma inh inconclusive
Cc1c(C)c2ccc(OCC(=O)NCCN3CCOCC3)cc2oc1=O	none (no result: Coupling enz)
S=c1[nH]nc(CN2CCCC2)n1Cc1ccccc1	RORgamma inh 11µM
CO[C@H]1COC(=O)[C@@H](Cc2ccccc2)NC(=O)[C@@H](C)COC(=O)C/C=C\[C@@H]1C	none (no result: TSHR antagonist, ELG1 repair inh)
Cc1c(C(=O)Nc2cccc([N+](=O)[O-])c2)csc1-c1ccccc1	ELG1 repair inh inconclusive, RORgamma inh inconclusive
CCCc1cc(N2CCN(C(=O)c3ccco3)CC2)n2c(nc3ccccc32)c1C#N	ELG1 repair inh inconclusive, RORgamma inh 4.47µM
COc1ccc2c(c1O)C(=O)c1ccccc1C2=O	none
CCn1c(C)cs/c1=N\S(=O)(=O)c1ccccc1	none (no result: Coupling enz, VP16 counter, RORgamma inh)
Cc1onc(-c2ccccc2)c1C(=O)N(Cc1ccco1)Cc1cccs1	Coupling enz -34.7, VP16 counter inconclusive, RORgamma inh inconclusive
Cc1ccc(CC(=O)Nc2nnc(-c3ccc(F)cc3)o2)c(C)c1	VP16 counter 3.16µM, RORgamma inh 2.51µM
CCCCN1C(=O)C(O)=C(C(C)=O)C1c1ccccc1 (stereo unspecified)	none
CC1(C)SC2[C@@H](N=CN3CCCCCC3)C(=O)N2[C@H]1C(=O)O (stereo partly specified)	none (no result: Coupling enz, TSHR antagonist, ELG1 repair inh)
COc1cccc(NC(=O)C2CCN(Cc3cnn(-c4ccccc4)c3-n3cccc3)CC2)c1	ELG1 repair inh 18.4µM, VP16 counter inconclusive
CCCCC(CC)C/C=C1\CC(C(=O)OCC)Oc2ccccc21 (stereo unspecified) (tested in a mixture with another compound)	RORgamma inh 1.6µM (no result: TSHR antagonist, ELG1 repair inh)
O=[N+]([O-])C1=CC=C2C(=NC3(CCCCC3)N2O)C1=NCCc1ccccc1	Coupling enz -65, ELG1 repair inh inconclusive
CCN(c1ccccc1)S(=O)(=O)c1ccc2c(c1)OCCO2	none (no result: Coupling enz, VP16 counter, RORgamma inh)
COc1cccc2c1OCC(C(=O)O)C2 (stereo unspecified)	none
